PubChem BioAssay AID1851 (National Center for Advancing Translational Sciences (NCATS), 2009)
Where “and” joins values, the source holds several entries; their conditions need not be identical. Equal values may be shown once. In all, about 16,000 compounds went through this assay and about 4,000 (25%) were called active. Roughly 26% stayed inconclusive and do not appear here. The call rests on the fitted dose curve; in most records, active means well fitted curve in the direction sought with a large enough effect; inconclusive means small, poorly fitted or top-dose-only effect, or effect the other way; inactive means no such curve, though single readings can be large or run the other way. Not all results are given here.

molecular target: Cytochrome P450 2C9 (Homo sapiens) (UniProt P11712); assay: Cytochrome panel assay with activity outcomes; settings: recombinant CYP, pro-luciferin dealkylation, luminescence, p450-cyp2c9; series mostly up to 57.1 µM
Sequence (P11712 whole entry, looked up): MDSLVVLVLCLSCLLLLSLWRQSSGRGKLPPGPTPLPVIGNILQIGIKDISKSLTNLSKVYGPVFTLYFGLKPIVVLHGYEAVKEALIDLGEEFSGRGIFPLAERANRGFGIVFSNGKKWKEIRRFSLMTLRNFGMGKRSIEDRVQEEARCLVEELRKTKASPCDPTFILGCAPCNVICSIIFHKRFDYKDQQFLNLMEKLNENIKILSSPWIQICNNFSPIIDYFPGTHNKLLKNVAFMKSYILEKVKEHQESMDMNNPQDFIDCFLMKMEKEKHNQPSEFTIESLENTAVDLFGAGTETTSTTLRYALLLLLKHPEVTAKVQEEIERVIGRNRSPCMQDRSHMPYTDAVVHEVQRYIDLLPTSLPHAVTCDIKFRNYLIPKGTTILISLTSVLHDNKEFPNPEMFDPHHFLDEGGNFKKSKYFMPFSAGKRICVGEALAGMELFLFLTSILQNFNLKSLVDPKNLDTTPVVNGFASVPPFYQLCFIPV
On the % scale 0 is the no-effect control and ±100 the full control effect.

SMILES | AC50 | activity, negative = inhibition
CN(C)S(=O)(=O)Oc1ccsc1C(=O)Nc1cccc(Cl)c1 | 8.91 µM (active) | 
CCc1c(C)c(C#N)c2nc3ccccc3n2c1N1CCN(c2cc(C)ccn2)CC1 | 1.26 µM (active) | 
CCOC(=O)N/N=C1/C[C@@H](O)[C@@H](O)[C@@H]2[C@@H]3C(=O)N(CC)C(=O)[C@H]3CC[C@@H]12 |  | 9.77% [at 11.4 µM] (inactive)
N#CCCn1c(=O)c(CCc2ccccc2)nc2cnc(OCc3ccccc3)nc21 | 15.8 µM (active) | 
O=C1C[C@@H](O)[C@@H](O)[C@H]2[C@@H]3C(=O)N(c4cccc(Oc5ccccc5)c4)C(=O)[C@@H]3CC[C@H]12 |  | -10.3% [at 11.4 µM] (inactive) and 1.22% [at 11.4 µM] (inactive)
CCOC(=O)c1nc(N)sc1C(=O)OCC | inactive | 
COc1ccc(CNC(=O)Cc2csc(Nc3nc(=S)[nH]c4ccccc34)n2)cc1 | 0.224 µM (active) | 
COc1ccc(-c2cc(C(=O)NCc3cccnc3)no2)cc1OC | inactive | 
CCOC(=O)CSc1nnc(CNC(=O)c2ccc(OC)cc2)n1C1CCCCC1 | inactive | 
COC(=O)[C@@]1(Cc2ccccc2)[C@H]2c3cc(C(=O)N4CCCC4)n(Cc4ccc(O)c(OC)c4)c3C[C@H]2CN1C(=O)c1ccccc1 | 2.51 µM (active) | 
O=C1c2ccccc2-c2ccc(N(Cc3ccc(Br)cc3)Cc3ccc(Br)cc3)cc21 |  | -1.26% [at 11.4 µM] (inactive)
CS(=O)(=O)N1CCC2(CCCN(C(c3ccccc3)c3ccccc3)C2)CC1 | 12.6 µM (active) | 
O=c1c(-c2ccc(Cl)cc2)nc2cnc(N3CCOCC3)nc2n1CCc1ccccc1 | inactive | 
NCCCCCCCCCCNS(=O)(=O)c1cccc2c(Cl)cccc12 | 0.0501 µM (active) | 
CCOC(=O)c1cnc2ccc(C)cc2c1Sc1ccccc1C(=O)OC | 1.41 µM (active) | 
Cc1cc(Cl)nc2ccc(Cc3ccc4nc(Cl)cc(C)c4c3)cc12 |  | 0.565% [at 11.4 µM] (inactive)
CC(C)C[C@H](NC(=O)[C@@H](O)[C@@H](N)Cc1ccccc1)C(=O)O | inactive | 
O=c1cnc2cnc(OCc3ccccc3)nc2n1Cc1ccc(F)cc1 | inactive | 
O=C(c1cc(C(F)(F)F)cc(C(F)(F)F)c1)N1CCC[C@@]2(CCN(Cc3nccs3)C2)C1 | inactive | 

SMILES | AC50 | activity, negative = inhibition
COC(=O)C(C)(C(=O)OC)c1ccc([N+](=O)[O-])cn1 | inactive | 
COc1ccc(C(=O)NCC(=O)OCc2cccc(Br)c2)cc1 | inactive | 
Cc1ccccc1N1CCN(S(=O)(=O)C[C@@]23CC[C@H](C[C@H]2NC(=O)[C@@H](N)CCS(C)(=O)=O)C3(C)C)CC1 | inactive | 
CCNc1ncc2nc(-c3ccc(Cl)cc3)c(=O)n(C3CC3)c2n1 | inactive | 
O=C(Nc1ccccc1)N[C@H]1C[C@H](C(=O)O)Nc2cc(Cl)cc(Cl)c21 | inactive | 
Cc1n[nH]c(C)c1N=Nc1cc(Cl)ccc1Cl | inactive | 
CN(C)CCn1nnnc1SCC1=C(C(=O)O)N2C(=O)[C@@H](NC(=O)Cc3csc(N)n3)[C@@H]2SC1 | inactive | 
O=C(NCc1ccccc1)C(c1cccs1)N(Cc1cccs1)C(=O)c1cnccn1 (configuration not stated) | 15.8 µM (active) | 
COc1ccc(CCN(C)CCc2ccc(OC)c(OC)c2)cc1OC | inactive | 
Cc1ccc2nc(N3CCN(S(=O)(=O)c4ccc5c(c4)OCCO5)CC3)c(C#N)cc2c1 | 2.82 µM (active) | 
CCNc1ncc2nc(-c3ccc(OC)cc3)c(=O)n(-c3ccc(OC)cc3)c2n1 | inactive | 
COc1ccc(/C=C/C(=O)c2ccoc2)cc1 | 28.2 µM (active) | 
c1ccc(C2=NN[C@@H]3c4ccccc4-c4ccccc4N3C2)cc1 |  | 6.37% [at 11.4 µM] (inactive)
Cc1ccc(S(=O)(=O)N[C@H](CN)C(=O)O)cc1 |  | -0.685% [at 11.4 µM] (inactive)
CCCNC(=O)Nc1ccc2c(c1)nc(C)n2C | inactive | 
COc1ccc(C(=O)Nc2cccc3c2C(=O)NC3=O)cc1S(=O)(=O)N1CCOCC1 | inactive | 
Clc1ccccc1-c1nc(NCCN2CCOCC2)c2ccccc2n1 |  | 24.6% [at 2.29 µM] (inactive)
CCn1c(SCc2ccc(C(=O)Nc3nccs3)cc2)nnc1-c1ccc(NC(C)=O)cc1 | 1.78 µM (active) | 
N[C@@H](Cc1c[nH]c2ccc([N+](=O)[O-])cc12)C(=O)O |  | 9.84% [at 11.4 µM] (inactive)

SMILES | AC50 | activity, negative = inhibition
Cn1nc(C(=O)NC2CCCCC2)c2ccccc2c1=O | 7.94 µM (active) | 
Cn1nc(C(F)(F)F)c(C(=O)Nc2ccc(F)cc2F)c1Sc1cccc(C(F)(F)F)c1 | 1.58 µM (active) | 
COc1ccc(CN[C@H](C)C(=O)O)cc1 |  | 12.3% [at 11.4 µM] (inactive)
O=C(COc1ccc(Cl)cc1)N1CCN(Cc2ccc3c(c2)OCO3)CC1 |  | -34.1% [at 25.6 µM] (inactive)
O=C1Nc2ccccc2/C1=N/c1sc2c(c1C(=O)NCCc1ccccc1)CCCC2 | 3.98 µM (active) | 
COc1ccc(/C=C2\CCCC3C2=NN(C(=O)c2ccco2)C3c2ccc(OC)c(OC)c2)cc1OC (configuration not stated) | 11.2 µM (active) | 
Cn1c(=O)c2c(ncn2C[C@@H](O)CO)n(C)c1=O | inactive | 
C[C@@H](CN1CCC(Cc2ccccc2)CC1)[C@H](O)c1ccc(O)cc1 | inactive | 
CC(=O)c1cnc2c(C(=O)O)cnn2c1C | inactive | 
CC(/C=N/NC(=O)Cc1cccs1)=C\c1ccco1 | 7.94 µM (active) | 
Nc1nc2c(nc(Br)n2[C@@H]2O[C@H]3COP(=O)(O)O[C@H]3[C@@H]2O)c(=O)[nH]1 | inactive | 
c1ccc(CN(CC2=NCCN2)c2ccccc2)cc1 | inactive | 
O=C(CSc1nc2ccccc2c(=O)n1CCCO)NCc1ccccc1 | 12.6 µM (active) | 
O=S(=O)(O)c1cc(O)c2c(N=Cc3ccccc3O)cc(S(=O)(=O)O)cc2c1 | 3.16 µM (active) | 
O=C(O)[C@H]1CCCC[C@@H]1C(=O)Nc1nc2ccccc2[nH]1 |  | 2.98% [at 11.4 µM] (inactive)
CCN(CC)Cc1c(O)ccc2c(=O)c(Oc3ccccc3OC)coc12 | 7.94 µM (active) | 
CC(C)c1cc(CN(C)C)c(O)c(C(C)(C)C)c1 |  | 1.03% [at 11.4 µM] (inactive)
Cc1ccc(NC(=S)Nc2nc(CC(=O)Nc3ccccc3)cs2)cc1 | 2.82 µM (active) | 
COc1ccc(C(=O)N2CCC[C@@]3(CCN(CC(C)C)C3)C2)cc1 | inactive | 
